ssDAF-12 act = activates DAF-12 receptor from parasite S. stercoralis; 370,000 compounds, 1% hits; AID 652126; HEK293 ssDAF-12/GRIP1 lit1-tk-luc reporter, luminescence; % of 3 µM dafachronic acid response; activation, % at 6.8 µM;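 active means activation above the mean over all tested compounds plus 3 SD, cut at about 0.9% in these data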;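 further: 0% = DMSO-only wells and 100% = 3 µM delta7-dafachronic acid wells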
DAX1 inh-1 = inhibitors of DAX1 repression of SF-1 activated StAR promoter. AID 652010. HEK293T StAR-luciferase reporter, SF-1/DAX-1 repression relief. 370,000 compounds, 1.1% hits. inhibition, % at 6.8 µM;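 active means inhibition above the mean over all tested compounds plus 3 SD, cut at about 3.6% in these data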;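 further: 0% = DAX-1 cells with DMSO and 100% = cells lacking DAX-1 with DMSO; higher inhibition means more luminescence from relief of DAX-1 repression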
hgDAF12 agonist = hgDAF-12 agonism, primary luciferase screen | HEK293 GAL4-hgDAF12 UAS-luciferase reporter, agonist luminescence; normalized to butyrate control | activation, % at 6.8 µM | 370,000 compounds, 1.8% hits;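 active means activation above a cutoff set at the mean of all screened compounds plus 3 SD, cut at about 10% in these data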;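 further: 0% = DMSO wells and 100% = sodium butyrate wells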
hcDAF12 agonist = activates DAF-12 receptor from parasite H. contortus; activation, % at 6.8 µM; HEK293 hcDAF-12 lit1-tk-luc reporter, luminescence; 0% DMSO, 100% Δ7-dafachronic acid; 370,000 compounds, 1.4% hits; AID 652067;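 active means activation above the mean of all tested compounds plus 3 SD, cut at about 5.5% in these data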;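 further: 100% = response to 3 µM Δ7-dafachronic acid high control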
DAX1 inh-2 = NR0B1 (DAX1) inhibition; HEK293 Gal4-DAX1 luciferase reporter, luminescence; 340,000 compounds, 0.99% hits; P51843; inhibition, % at 6.75 µM; AID 504766;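 active means inhibition above the mean over all tested compounds plus 3 SD, cut at about 4.2% in these data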;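 further: 0% = DAX1-transfected cells with DMSO and 100% = empty-vector control cells with DMSO; inhibition shows as a rise in luminescence from relieved DAX1 repression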
hgDAF12 conf = hgDAF-12 agonism, confirmation assay. shares compounds with hgDAF12 agonist. activation, % at 6.8 µM. HEK293 GAL4-hgDAF12 luciferase reporter, agonist mode; percent of butyrate response. 3,300 compounds, 80% hits. AID 743050;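 active means mean activation over triplicate wells above the hit cutoff derived from the earlier primary screen, cut at about 11% in these data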;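 further: 0% = DMSO low control and 100% = 2 mM sodium butyrate high control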
LXRb DAF12 ctr = activates human LXR-beta, counter-screen for DAF-12 agonists. 3,300 tested, under 10 active. shares compounds with hgDAF12 agonist. HEK293 Gal4-LXR luciferase reporter, 24 h. activation, % at 6.8 µM;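 active means mean activation of the triplicate above a set limit carried over from the primary screen, none filed active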
Target sequence (P55055 whole entry, looked up, the tested form may be a part): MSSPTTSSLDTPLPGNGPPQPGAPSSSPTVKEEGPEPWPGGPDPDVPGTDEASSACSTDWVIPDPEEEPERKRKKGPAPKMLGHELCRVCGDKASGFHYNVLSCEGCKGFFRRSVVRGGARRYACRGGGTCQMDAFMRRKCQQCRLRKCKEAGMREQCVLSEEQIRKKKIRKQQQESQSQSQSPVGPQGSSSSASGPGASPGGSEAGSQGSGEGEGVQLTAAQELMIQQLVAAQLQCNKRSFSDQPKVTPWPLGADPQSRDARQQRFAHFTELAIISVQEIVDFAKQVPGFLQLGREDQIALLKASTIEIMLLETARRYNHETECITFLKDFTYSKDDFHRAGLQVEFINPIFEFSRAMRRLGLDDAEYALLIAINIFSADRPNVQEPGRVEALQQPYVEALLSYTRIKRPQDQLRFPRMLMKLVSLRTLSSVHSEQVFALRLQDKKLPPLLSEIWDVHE
Numbers without * were called inactive; . = not tested or not shown. The list is not random: actives were taken first. Their share in the collection is about 4.1%.

SMILES	ssDAF-12 act	DAX1 inh-1	hgDAF12 agonist	hcDAF12 agonist	DAX1 inh-2	hgDAF12 conf	LXRb DAF12 ctr
Clc1ccc(-c2[nH]ncc2N=Nc2ccccc2)cc1	-1	-1	-2	0	1	.	.
O=C(NCCc1ccccc1)c1n[nH]c2ccccc12	0	3	15*	5.7*	1	13*	1
CN(C)c1ccc(CN2CCC(C(=O)NC(c3ccc(Cl)cc3)c3cnccn3)CC2)cc1 (stereo not drawn)	-1	0	-1	-2	.	.	.
COC(=O)c1ccccc1NC(=O)c1sc(Cl)nc1C	-1	-1	-2	0	0	.	.
COc1ccc2c(c1OC)C(=O)N(c1cccc(C)c1)C2	1.3*	3.6*	13*	6	1	16*	1
COC(=O)[C@]1(CNS(=O)(=O)C2CC2)CC(=O)N(C)[C@@H]1c1ccccc1	-2	-1	-2	-1	.	.	.
CCN(CC)C(=O)CC[C@H]1CC[C@]2(CCCN(C(=O)c3ccno3)C2)O1	-1	3	-4	-1	.	.	.
Cc1ccc(-c2nc(Nc3cccc(C)c3)sc2CC(=O)O)cc1	0	4	17*	3	1	5	0
CC(C)(C)C(=O)c1cnc(Nc2ccccc2Cl)s1	0	2	13*	4	4	16*	1
COc1ccc(OCc2cccc(C(=O)NN)c2)cc1	-1	3.9*	18*	2	-5	21*	1
CCOC(=O)N1CCN(C(=O)C[C@H]2C[C@@]3(C(=O)OC)C(=C[C@H](COCc4ccccc4)O[C@@H]3C)N(Cc3ccc(Cl)cc3Cl)C2=O)CC1	-2	0	-2	-4	.	.	.
Fc1ccc(C2=CC(c3cccs3)n3nnnc3N2)cc1 (stereo not drawn)	-1	0	4	3	3	.	.
COc1cccc(C(=O)N2CCC(Oc3cccnc3)CC2)c1	-1	1	-4	-1	.	.	.
COCCCNC(=O)C[C@H]1C[C@@]2(C(=O)OC)C(=C[C@H](C3CCCC3)O[C@@H]2C)N(CCc2ccc(OC)c(OC)c2)C1=O	-1	-1	2	-2	.	.	.
Cc1ccc(SCCNC(=O)c2ccccc2F)cc1	-2	0	1	0	-1	.	.
Cc1ccnc(NC(=O)Nc2ccc(F)cc2)c1	1	3	14*	5	2	19*	1
COc1cc(Cl)ccc1OCc1cc(C(=O)N2CCCCCCC2)no1	0	1	3	1	0	.	.
COc1ccc(N=C2C(=Nc3ccc(OC)cc3)N(c3ccc(OC)cc3)C(=S)N2c2ccccc2)cc1	0	2	9	4	2	.	.
O=C(NC1=N[C@@]2(C=C3CCCCC3n3c(=O)n(-c4ccccc4)c(=O)n32)CN1Cc1ccccc1)c1ccccc1 (stereo partly drawn)	-2	-2	0	-1	.	.	.
COC(=O)[C@]12C[C@H](CC(=O)NCc3cccs3)C(=O)N(Cc3ccco3)C1=C[C@H](C(C)(C)C)O[C@@H]2C	-2	0	4	-2	.	.	.
CCCNC(=O)c1cccc(COc2ccccc2OC)c1	0	2	17*	1	-2	14*	1
COc1ccc(C2C(C(=O)Nc3ccc(Cl)c(Cl)c3)CCC(=O)N2c2ccc(OC)cc2)cc1 (stereo not drawn)	0	0	-1	0	.	.	.
Cc1nc2ccc(NC(=O)CSc3ccccc3)cc2s1	0	3	13*	3	0	17*	1
O=C(NCc1cccs1)c1cc(-c2ccccc2)on1	0	3	16*	3	3	14*	0
CC(C)CNC(=O)OCc1cn(Cc2ccccc2Cl)nn1	0	-1	-7	-4	.	.	.
SMILES	ssDAF-12 act	DAX1 inh-1	hgDAF12 agonist	hcDAF12 agonist	DAX1 inh-2	hgDAF12 conf	LXRb DAF12 ctr
O=C(Nc1nnc([C@@H]2C[C@H](O)[C@@H](CO)O2)s1)c1cccc(Cl)c1	-1	2	4	1	.	.	.
Cc1ccc(NC(=O)c2ccc3nsnc3c2)c(Cl)c1	1.1*	2	14*	5.8*	3	15*	1
Nc1ccc2oc(-c3cccc4ccccc34)nc2c1	-1	-1	-7	-4	-1	.	.
CCOC(=O)c1n[nH]c2ccccc12	-2	0	1	0	0	.	.
O=C(Cc1cccc2ccccc12)Nc1ccc(O)cc1C(=O)O	-1	0	4	0	1	.	.
O=C(OCC(=O)N1CCN(c2ccccc2)CC1)c1cccc([N+](=O)[O-])c1	-1	0	0	-1	-1	.	.
CN1CCCC1CCNc1ccc2c(=O)c3ccccc3oc2c1 (stereo not drawn)	0	2	14*	2	3	15*	1
O=C(Nc1nccs1)c1ccc(-c2ccc(F)cc2)o1	1	3	17*	2	1	14*	1
Cc1cnc(NC(=O)c2cncc(Br)c2)s1	0	2	19*	2	3	16*	1
O=C(CSc1cccc[n+]1[O-])Nc1cc2c(cc1Cl)C(=O)c1ccccc1C2=O	1.1*	1	15*	5	1	13*	1
Clc1cccc(CNc2nc(-c3ccccn3)nnc2-c2ccccc2)c1	-2	.	-11	-3	.	.	.
CN(C)c1ccc(CNc2nc3cc(-c4ccc(F)cc4)sc3c(=O)n2C)cc1	-1	-1	1	1	.	.	.
CCCn1c(C)cc(C(=O)CN2C(=O)NC3(CCCCCC3)C2=O)c1C	-1	3	16*	4	1	8	0
CC(C)CSc1nnc(N)s1	-1	1	0	-1	3	.	.
Cc1cc(N=O)no1	-1	2	6	-2	.	.	.
CN(c1cccnc1)c1ccc(NC(=O)Cc2cn(Cc3ccccc3)c3ccccc23)cc1Br	-1	-1	-1	-3	.	.	.
CC(C)CC(=O)Nc1ccc2nn(-c3ccccc3)nc2c1	0	3	14*	4	3	16*	1
COc1cc(/C=C/c2nc3ccccc3c(=O)[nH]2)ccc1O	0	3.7*	17*	3	3	11*	1
CC(C)(C)c1ccc(C(=O)Nc2cccnc2)cc1	1.5*	2	16*	5.9*	2	13*	1
O=C(Nc1ccccc1)c1ccc(-c2ccccc2Cl)o1	0	3	13*	5	4	13*	0
COc1ccc(/C=N/Nc2ncc(Br)cn2)c(OC)c1	0	2	16*	1	3	15*	1
O=C(OC12CCCN(C1)/C(=C/c1cccnc1)C2)C1CCCCC1 (stereo not drawn)	-2	-3	-4	-4	.	.	.

From PubChem BioAssay
